This note sets out measurements from ChEMBL document CHEMBL1961873, “Compounds: GSK PKIS; Assays: Nanosyn kinase panel” (2012).

In assay [1] the target is T1, Serine/threonine-protein kinase D2 (Homo sapiens) (UniProt Q9BZL6).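 Also: mean value of PRKD2 inhibition, from the GSK PKIS screening panel.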
T1 sequence (whole entry): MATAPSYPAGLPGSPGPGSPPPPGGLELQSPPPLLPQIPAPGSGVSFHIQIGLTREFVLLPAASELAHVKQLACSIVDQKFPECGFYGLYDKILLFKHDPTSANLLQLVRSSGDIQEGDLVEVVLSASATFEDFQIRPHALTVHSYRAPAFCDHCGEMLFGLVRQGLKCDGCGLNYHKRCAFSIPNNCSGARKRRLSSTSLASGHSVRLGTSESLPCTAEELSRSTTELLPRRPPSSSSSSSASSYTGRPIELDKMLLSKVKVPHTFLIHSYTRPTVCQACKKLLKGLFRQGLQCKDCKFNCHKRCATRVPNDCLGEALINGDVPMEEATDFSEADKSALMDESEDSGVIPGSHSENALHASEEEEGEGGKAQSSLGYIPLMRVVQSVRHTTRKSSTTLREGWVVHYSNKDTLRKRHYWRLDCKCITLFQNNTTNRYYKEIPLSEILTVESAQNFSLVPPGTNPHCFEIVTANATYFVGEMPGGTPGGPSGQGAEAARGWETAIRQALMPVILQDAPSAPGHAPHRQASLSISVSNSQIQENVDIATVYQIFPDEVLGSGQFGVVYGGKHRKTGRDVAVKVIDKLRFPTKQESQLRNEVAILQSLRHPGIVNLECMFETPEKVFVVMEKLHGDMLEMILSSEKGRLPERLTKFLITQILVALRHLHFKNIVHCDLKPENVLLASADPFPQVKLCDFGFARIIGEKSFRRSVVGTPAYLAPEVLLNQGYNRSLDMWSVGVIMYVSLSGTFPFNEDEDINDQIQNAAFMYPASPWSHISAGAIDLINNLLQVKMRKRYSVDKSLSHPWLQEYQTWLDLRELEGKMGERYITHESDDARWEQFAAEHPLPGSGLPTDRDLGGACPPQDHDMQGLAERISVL
To be noted: at 1 µM.

The target of assay [2] is T2, Serine/threonine-protein kinase D3 (Homo sapiens) (UniProt O94806).
T2 sequence (whole entry): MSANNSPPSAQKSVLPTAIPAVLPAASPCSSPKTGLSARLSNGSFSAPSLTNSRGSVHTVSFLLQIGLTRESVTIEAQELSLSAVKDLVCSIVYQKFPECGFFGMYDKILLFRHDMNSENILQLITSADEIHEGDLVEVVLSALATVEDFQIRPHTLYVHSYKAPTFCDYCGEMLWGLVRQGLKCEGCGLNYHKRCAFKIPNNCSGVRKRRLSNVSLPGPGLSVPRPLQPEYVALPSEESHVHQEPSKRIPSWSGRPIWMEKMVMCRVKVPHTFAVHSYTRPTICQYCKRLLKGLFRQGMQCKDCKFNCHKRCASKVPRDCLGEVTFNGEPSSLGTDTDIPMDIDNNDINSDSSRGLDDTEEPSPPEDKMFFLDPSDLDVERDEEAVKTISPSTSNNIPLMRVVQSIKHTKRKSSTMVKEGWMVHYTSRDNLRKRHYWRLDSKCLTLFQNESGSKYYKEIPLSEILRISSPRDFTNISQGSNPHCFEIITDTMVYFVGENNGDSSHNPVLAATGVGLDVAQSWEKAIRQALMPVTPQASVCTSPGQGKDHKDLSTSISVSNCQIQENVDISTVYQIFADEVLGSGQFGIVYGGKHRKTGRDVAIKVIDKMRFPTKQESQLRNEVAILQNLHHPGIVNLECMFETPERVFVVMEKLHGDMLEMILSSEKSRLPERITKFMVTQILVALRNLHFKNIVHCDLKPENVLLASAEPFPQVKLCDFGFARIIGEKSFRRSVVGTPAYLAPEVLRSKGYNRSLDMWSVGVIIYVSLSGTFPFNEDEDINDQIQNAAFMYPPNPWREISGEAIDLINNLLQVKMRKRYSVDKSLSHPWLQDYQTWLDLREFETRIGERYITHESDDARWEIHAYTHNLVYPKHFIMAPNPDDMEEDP
The conditions noted are these: at 0.1 µM.

In assay [3] the target is T2, Serine/threonine-protein kinase D3 (Homo sapiens). The conditions noted are these: at 1 µM.
In assay [4] the target is T3, cGMP-dependent protein kinase 1 (Homo sapiens) (UniProt Q13976).
T3 sequence (whole entry): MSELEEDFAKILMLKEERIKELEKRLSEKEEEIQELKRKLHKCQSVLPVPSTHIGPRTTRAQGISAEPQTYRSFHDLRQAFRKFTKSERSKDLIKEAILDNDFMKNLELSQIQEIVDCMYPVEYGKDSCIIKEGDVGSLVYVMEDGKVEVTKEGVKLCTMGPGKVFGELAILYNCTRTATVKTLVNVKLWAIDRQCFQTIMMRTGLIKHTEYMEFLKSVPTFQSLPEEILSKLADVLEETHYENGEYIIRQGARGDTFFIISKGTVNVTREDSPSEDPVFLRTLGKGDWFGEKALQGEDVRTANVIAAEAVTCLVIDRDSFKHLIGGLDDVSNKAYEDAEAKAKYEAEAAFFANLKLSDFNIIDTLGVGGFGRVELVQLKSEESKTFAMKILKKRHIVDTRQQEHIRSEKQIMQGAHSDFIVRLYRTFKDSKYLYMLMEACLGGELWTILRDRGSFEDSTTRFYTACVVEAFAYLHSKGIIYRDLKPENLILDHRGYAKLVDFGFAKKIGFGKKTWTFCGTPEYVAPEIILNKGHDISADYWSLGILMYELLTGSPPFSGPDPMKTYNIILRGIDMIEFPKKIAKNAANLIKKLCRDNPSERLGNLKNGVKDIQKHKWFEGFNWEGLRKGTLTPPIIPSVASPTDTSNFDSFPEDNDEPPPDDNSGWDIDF
To be noted: at 0.1 µM.

Assay [5] addresses T3, cGMP-dependent protein kinase 1 (Homo sapiens). To be noted: at 1 µM.
For assay [6], the target named is T4, cGMP-dependent protein kinase 2 (Homo sapiens) (UniProt Q13237).
T4 sequence (whole entry): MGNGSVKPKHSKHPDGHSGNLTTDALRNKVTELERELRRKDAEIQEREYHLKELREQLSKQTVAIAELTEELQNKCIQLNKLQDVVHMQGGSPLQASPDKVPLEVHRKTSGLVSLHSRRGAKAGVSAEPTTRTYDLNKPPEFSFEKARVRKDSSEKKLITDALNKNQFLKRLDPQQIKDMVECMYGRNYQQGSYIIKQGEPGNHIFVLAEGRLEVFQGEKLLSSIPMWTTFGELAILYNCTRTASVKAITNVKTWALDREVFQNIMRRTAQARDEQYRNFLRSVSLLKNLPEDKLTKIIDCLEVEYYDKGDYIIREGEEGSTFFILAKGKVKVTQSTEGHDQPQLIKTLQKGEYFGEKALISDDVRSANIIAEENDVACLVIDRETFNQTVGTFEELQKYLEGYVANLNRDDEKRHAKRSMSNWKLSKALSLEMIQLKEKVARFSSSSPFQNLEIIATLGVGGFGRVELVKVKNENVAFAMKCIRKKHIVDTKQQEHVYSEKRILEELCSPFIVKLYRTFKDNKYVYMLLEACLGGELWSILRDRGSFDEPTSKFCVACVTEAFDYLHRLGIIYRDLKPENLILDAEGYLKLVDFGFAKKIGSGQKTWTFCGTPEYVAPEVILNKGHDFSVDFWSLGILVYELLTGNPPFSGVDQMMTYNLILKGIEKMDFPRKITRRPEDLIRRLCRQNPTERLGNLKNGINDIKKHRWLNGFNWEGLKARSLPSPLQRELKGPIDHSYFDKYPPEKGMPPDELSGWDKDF
To be noted: at 0.1 µM.

For assay [7], the target named is T4, cGMP-dependent protein kinase 2 (Homo sapiens). The conditions noted are these: at 1 µM.
Assay [8] deals with T5, cAMP-dependent protein kinase catalytic subunit PRKX (Homo sapiens) (UniProt P51817).
T5 sequence (whole entry): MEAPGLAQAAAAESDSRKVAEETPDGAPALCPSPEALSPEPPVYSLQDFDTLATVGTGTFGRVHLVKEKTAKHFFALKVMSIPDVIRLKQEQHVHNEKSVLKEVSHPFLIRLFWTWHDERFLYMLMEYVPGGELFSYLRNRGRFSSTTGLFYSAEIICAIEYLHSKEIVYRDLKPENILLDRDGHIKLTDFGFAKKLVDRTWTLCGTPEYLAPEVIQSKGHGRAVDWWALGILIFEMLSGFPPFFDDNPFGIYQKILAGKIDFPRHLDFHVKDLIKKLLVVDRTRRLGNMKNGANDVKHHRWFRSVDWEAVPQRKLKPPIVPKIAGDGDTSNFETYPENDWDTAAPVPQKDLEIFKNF
The conditions noted are these: at 0.1 µM.

Assay [9] addresses T5, cAMP-dependent protein kinase catalytic subunit PRKX (Homo sapiens). To be noted: at 1 µM.
Assay [10] addresses Rho-associated protein kinase 1 (Homo sapiens) (UniProt Q13464). The conditions noted are these: at 0.1 µM.
For assay [11] the target is unchanged. To be noted: at 1 µM.
In assay [12] the target is Rho-associated protein kinase 2 (Homo sapiens) (UniProt O75116). To be noted: at 0.1 µM.
Assay [13] has the same target. The conditions noted are these: at 1 µM.
Assay [14] concerns the target Ribosomal protein S6 kinase alpha-1 (Homo sapiens) (UniProt Q15418). The conditions noted are these: at 0.1 µM.
For assay [15] the target is unchanged. The conditions noted are these: at 1 µM.
Assay [16] addresses Ribosomal protein S6 kinase alpha-3 (Homo sapiens) (UniProt P51812). The conditions noted are these: at 0.1 µM.
For assay [17] the target is unchanged. The conditions noted are these: at 1 µM.
In assay [18] the target is Ribosomal protein S6 kinase alpha-2 (Homo sapiens) (UniProt Q15349). To be noted: at 0.1 µM.
Assay [19] shares this target. The conditions noted are these: at 1 µM.
In assay [20] the target is Ribosomal protein S6 kinase alpha-6 (Homo sapiens) (UniProt Q9UK32). To be noted: at 0.1 µM.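 Also: reported value is the mean inhibition of RSK4, from the GSK PKIS kinase inhibitor screen.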

Rho-associated protein kinase 1 (Homo sapiens), sequence (Q13464 2-1354 limits assumed): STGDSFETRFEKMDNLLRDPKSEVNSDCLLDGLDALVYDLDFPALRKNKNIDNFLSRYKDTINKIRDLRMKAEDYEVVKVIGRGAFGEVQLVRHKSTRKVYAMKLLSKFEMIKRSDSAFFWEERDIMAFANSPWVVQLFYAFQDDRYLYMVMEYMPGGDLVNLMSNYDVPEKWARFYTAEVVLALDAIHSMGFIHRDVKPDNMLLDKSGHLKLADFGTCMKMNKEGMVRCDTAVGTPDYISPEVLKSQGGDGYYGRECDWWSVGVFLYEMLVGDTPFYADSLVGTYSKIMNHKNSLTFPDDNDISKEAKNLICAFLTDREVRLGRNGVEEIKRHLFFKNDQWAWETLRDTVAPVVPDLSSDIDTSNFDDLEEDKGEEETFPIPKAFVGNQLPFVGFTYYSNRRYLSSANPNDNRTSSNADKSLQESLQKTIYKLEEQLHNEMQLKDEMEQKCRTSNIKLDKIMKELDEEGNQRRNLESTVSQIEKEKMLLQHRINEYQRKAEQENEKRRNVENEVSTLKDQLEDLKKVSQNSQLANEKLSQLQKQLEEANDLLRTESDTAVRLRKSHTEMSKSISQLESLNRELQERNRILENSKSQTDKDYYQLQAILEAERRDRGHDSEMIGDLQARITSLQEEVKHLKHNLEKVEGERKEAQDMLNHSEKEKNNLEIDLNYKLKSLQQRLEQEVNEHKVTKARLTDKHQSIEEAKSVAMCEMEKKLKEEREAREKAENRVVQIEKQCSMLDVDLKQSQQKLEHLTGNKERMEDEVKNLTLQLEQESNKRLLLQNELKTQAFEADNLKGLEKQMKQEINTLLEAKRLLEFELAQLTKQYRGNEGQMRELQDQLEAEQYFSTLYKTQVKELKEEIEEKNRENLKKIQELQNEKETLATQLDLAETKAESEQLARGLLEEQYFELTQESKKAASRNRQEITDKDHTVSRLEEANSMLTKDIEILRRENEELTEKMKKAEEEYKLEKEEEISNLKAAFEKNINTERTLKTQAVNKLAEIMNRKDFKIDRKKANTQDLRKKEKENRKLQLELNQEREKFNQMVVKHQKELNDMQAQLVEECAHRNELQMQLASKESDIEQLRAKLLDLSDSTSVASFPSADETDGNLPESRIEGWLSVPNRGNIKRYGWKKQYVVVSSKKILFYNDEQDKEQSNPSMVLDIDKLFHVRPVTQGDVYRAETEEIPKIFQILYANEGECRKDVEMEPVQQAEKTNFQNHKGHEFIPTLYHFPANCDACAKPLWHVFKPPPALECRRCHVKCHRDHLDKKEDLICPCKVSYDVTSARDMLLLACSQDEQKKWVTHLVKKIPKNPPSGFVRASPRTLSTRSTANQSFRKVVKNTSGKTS
Rho-associated protein kinase 2 (Homo sapiens), sequence (O75116 whole entry, looked up): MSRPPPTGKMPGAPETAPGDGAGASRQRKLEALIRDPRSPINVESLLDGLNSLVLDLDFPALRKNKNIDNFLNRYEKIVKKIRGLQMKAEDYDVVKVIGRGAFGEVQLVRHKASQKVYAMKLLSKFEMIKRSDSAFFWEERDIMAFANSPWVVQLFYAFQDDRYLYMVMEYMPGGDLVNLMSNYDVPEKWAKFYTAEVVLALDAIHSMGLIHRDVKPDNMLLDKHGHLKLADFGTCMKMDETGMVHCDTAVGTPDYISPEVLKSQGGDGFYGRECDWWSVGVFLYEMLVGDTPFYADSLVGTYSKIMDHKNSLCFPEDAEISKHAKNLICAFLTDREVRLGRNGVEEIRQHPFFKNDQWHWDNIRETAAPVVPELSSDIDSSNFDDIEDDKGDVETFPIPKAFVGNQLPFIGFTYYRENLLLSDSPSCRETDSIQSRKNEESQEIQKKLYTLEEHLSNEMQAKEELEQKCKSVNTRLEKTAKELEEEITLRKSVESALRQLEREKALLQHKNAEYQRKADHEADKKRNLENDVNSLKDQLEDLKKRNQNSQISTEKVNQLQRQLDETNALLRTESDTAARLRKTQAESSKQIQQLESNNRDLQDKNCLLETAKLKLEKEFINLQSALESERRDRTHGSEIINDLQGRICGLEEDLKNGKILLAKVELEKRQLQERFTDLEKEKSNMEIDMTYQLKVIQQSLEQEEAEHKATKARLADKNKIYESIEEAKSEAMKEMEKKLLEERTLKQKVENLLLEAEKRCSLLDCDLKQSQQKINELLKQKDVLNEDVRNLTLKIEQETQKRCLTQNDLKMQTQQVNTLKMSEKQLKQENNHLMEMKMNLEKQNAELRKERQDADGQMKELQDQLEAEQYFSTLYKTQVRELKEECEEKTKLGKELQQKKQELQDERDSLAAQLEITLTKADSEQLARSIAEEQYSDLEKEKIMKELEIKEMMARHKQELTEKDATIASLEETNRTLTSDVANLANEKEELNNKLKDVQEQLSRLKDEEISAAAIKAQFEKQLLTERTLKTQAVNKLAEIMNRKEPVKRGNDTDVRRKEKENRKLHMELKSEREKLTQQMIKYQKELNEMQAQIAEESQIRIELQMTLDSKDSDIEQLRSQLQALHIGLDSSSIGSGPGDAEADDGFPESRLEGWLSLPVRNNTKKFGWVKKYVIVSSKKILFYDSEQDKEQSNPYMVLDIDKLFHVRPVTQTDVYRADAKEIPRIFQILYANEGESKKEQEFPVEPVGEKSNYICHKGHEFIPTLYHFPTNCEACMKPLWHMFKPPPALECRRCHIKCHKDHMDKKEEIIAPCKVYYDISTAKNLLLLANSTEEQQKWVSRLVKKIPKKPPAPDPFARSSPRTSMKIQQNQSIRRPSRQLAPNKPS
Ribosomal protein S6 kinase alpha-2 (Homo sapiens), sequence (Q15349 whole entry): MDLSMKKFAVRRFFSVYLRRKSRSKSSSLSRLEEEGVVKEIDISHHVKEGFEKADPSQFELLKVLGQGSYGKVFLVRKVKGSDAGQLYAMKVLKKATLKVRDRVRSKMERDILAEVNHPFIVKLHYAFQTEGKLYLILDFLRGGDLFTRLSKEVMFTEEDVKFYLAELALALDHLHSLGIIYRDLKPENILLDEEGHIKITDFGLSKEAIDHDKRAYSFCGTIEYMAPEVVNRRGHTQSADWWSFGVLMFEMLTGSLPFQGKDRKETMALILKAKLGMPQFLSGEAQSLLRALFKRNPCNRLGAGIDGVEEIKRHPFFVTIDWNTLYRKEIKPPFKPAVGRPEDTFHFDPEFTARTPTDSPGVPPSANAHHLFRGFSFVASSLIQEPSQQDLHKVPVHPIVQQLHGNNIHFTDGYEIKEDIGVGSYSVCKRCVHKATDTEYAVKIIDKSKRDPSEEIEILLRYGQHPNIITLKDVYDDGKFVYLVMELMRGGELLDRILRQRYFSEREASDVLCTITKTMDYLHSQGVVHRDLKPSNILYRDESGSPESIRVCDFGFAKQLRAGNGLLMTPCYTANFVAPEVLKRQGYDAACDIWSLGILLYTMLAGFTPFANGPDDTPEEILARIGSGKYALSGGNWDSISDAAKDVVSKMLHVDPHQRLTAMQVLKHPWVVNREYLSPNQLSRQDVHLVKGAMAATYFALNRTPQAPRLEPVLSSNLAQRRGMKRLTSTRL
Ribosomal protein S6 kinase alpha-3 (Homo sapiens), sequence (P51812 whole entry): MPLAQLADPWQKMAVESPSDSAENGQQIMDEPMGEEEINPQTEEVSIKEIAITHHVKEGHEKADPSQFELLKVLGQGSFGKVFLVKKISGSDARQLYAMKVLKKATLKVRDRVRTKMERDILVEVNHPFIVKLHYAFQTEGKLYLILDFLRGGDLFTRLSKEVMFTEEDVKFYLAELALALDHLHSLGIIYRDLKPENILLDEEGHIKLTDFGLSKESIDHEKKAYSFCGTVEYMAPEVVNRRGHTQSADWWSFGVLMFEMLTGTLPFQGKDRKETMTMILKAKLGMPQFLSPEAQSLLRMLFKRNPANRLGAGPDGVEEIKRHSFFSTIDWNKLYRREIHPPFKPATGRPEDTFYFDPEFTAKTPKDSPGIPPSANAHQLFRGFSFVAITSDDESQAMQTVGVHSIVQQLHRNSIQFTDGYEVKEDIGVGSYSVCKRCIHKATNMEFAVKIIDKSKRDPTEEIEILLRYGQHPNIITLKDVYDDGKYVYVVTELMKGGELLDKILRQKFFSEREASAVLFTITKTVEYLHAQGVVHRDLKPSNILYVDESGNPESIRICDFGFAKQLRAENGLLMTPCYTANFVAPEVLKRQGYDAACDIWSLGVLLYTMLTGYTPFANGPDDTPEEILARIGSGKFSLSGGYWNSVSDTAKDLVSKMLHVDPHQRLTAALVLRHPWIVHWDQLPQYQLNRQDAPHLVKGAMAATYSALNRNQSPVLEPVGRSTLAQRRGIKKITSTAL
Ribosomal protein S6 kinase alpha-1 (Homo sapiens), sequence (Q15418 whole entry): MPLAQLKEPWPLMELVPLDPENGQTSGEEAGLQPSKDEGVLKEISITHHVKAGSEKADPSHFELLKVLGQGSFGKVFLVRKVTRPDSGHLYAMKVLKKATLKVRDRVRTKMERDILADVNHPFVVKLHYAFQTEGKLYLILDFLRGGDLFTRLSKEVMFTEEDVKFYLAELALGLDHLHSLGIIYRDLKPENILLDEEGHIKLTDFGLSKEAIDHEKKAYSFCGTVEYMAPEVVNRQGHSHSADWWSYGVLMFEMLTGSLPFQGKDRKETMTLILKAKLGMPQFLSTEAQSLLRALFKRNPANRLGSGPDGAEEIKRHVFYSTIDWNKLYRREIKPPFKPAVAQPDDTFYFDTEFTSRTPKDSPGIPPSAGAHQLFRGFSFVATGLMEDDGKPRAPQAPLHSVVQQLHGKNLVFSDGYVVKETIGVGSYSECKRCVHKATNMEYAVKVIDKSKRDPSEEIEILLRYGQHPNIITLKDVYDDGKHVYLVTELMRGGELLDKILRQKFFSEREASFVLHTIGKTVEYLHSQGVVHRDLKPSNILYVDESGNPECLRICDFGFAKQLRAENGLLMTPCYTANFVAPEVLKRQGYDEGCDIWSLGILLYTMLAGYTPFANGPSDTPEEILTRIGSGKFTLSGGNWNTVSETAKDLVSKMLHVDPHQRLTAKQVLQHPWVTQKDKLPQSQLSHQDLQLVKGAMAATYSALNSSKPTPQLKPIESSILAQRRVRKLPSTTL

Regarding `COc1ccccc1-c1cc(/C=C2\C(=O)Nc3ncc(Br)cc32)cc(Br)c1O`, the inhibition – broadly, the change of the read-out against control, counted positive when it falls – came to 6.48% in assay [1]; 5.02% in assay [2]; 6.21% in assay [3]; 2.01% in assay [4]; 5.3% in assay [5]; 1.73% in assay [6]. Also, the inhibition is 5.97% in assay [7]; 0.16% in assay [8]; 0.16% in assay [9]; 0.21% in assay [10]; 2.31% in [11]; 1.89% in assay [12]. In addition, the inhibition in assay [13] was 2.15%; in assay [14], 0.44%; in assay [15], 0.08%; in assay [16], 0.16%; in assay [17], 1.15%; in assay [18] it was 1.52%. Also, the inhibition is 3.85% in assay [19] and -0.23% in assay [20].

For `COc1ccc2ncn(-c3cc(O[C@H](C)c4ccccc4C(F)(F)F)c(C(N)=O)s3)c2c1`, the inhibition in assay [1] is 1.77%; in assay [2] it was -0.52%; in [3], 0.07%; in [4], 0.03%; in [5], 1.49%; in assay [6], 0.1%. The inhibition in assay [7] is 0.7%; in assay [8], -0.2%; in assay [9] it was -0.15%; in assay [10], 0.72%; in assay [11], 0.18%; in assay [12], -0.01%. In addition, the inhibition is -0.4% in [13]; 0.85% in assay [14]; 3.85% in [15]; 1.38% in assay [16]; 6.99% in assay [17]; 0.69% in assay [18]. For the same molecule, the inhibition turned out to be 2.5% in assay [19] and 1.31% in [20].

In the case of `c1ccc(-c2n[nH]cc2-c2ccnc(-c3ccc(OCCn4ccnc4)cc3)c2)nc1`, the inhibition in assay [1] came out at 64.3%; in [2], 7.07%; in assay [3] it was 47.7%; in assay [4], 0.59%; in assay [5] it was 4.08%; in assay [6] it was 1.04%. The inhibition in assay [7] was found to be 2.63%; in assay [8], 2.32%; in assay [9], 7.66%; in assay [10] it was 4.13%; in [11] it was 5.6%; in assay [12] it was 5.64%. Besides, the inhibition in assay [13] was 7.73%; in assay [14], 0.66%; in assay [15] it was 4.31%; in assay [16], 0.64%; in assay [17] it was 3.85%; in [18], 1.32%. Besides, the figures for the inhibition in assay [19] and in assay [20] were 1.36% and 0.75%, respectively.

`COc1ccc(Nc2ncc(-c3ccccc3)o2)cc1OC`: the inhibition came out at 3.42% in [1]; 0.5% in assay [2]; 2.14% in [3]; 0.71% in [4]; 3.32% in assay [5]; 0.93% in assay [6]. Further, the inhibition was 3.83% in [7]; -0.11% in assay [8]; -0.56% in [9]; -0.21% in assay [10]; 2.03% in assay [11]; -0.31% in assay [12]. Further, the inhibition in [13] turned out to be 2.22%; in [14], 0.28%; in [15] it was 2.18%; in assay [16] it was 0.01%; in assay [17], 2.14%; in [18], 1.32%. The results for the inhibition in assay [19] and in assay [20] were 4.35% and 0.4%, respectively.
